Test [1] is described as follows: ATG_CRE_CIS: Attagene CIS-FACTORIAL HepG2 Assay for human cAMP Responsive Element (CRE) binding protein 3 (AID 2282926). As to conditions: HepG2 CRE cis-reporter, Attagene multiplexed mRNA; actives raise or lower the signal. In short, it runs like this: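 Capillary electrophoresis of 6-FAM-labelled, HpaI-digested PCR products quantified reporter transcripts. These came from HepG2 transiently transfected with cis-element reporters and exposed to test chemicals for 24 hours, with DMSO defining baseline activity.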

Test [2] deals with CCAAT/enhancer-binding protein beta (Homo sapiens) (UniProt P17676). Briefly: ATG_C_EBP_CIS: Attagene CIS-FACTORIAL HepG2 Assay for human CCAAT/Enhancer Binding Protein (C/EBP) beta (AID 2282927). As to conditions: HepG2 Attagene cis-factorial transcription factor reporter; actives raise or lower the signal. In short, it runs like this: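 Endogenous transcription factor activity in human liver HepG2 cells is inferred from induction of a CEBPB-linked reporter mRNA. Exposure lasts 24 h; activity is fitted in both directions relative to DMSO.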

Test [3] in a line: ATG_CMV_CIS: Attagene CIS-FACTORIAL HepG2 Assay for human CMV (Internal Marker) (AID 2282928).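 Further: endpoint acts as a background internal control marker rather than a target.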 As to conditions: HepG2 CMV promoter reporter, transcription factor profiling; actives raise or lower the signal. Summed up: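 24 h chemical treatment, HepG2 with transient multi-reporter transfection; RNA → oligo(dT) RT → PCR → 6-FAM extension → HpaI digest → CE fluorescence. Bidirectional fit, DMSO negative control.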

Test [4] in a line: ATG_DR4_LXR_CIS: Attagene CIS-FACTORIAL HepG2 Assay for human Liver X Receptor (LXR), DR4 submotif (AID 2282929). The following applies: HepG2 Attagene DR4 cis-reporter, mRNA transcription; actives raise or lower the signal. Summed up:
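Cells were transfected with multiple reporter transcription units, exposed to chemicals for 24 hours, then lysed for RNA. Reporter mRNA induction was measured by RT-PCR with capillary electrophoresis detection and fitted in both directions relative to DMSO.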

In test [5] the target is Aryl hydrocarbon receptor (Homo sapiens) (UniProt P35869). Nature of the test: ATG_Ahr_CIS: Attagene CIS-FACTORIAL HepG2 Assay for human Aryl Hydrocarbon Receptor (Ahr) (AID 2282930). The following applies: HepG2 AhR cis-factorial reporter transcription; actives raise or lower the signal. In short, it runs like this: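 Transient MRTU transfection of HepG2 → 24 h compound exposure → total RNA, oligo(dT) RT → PCR, 6-FAM extension, HpaI cut → CE fluorescence. DMSO = baseline; bidirectional curve fit.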

Test [6] can be described thus: ATG_AP_1_CIS: Attagene CIS-FACTORIAL HepG2 Assay for human Activator Protein 1 (AP-1) (AID 2282931). As to conditions: HepG2 Attagene cis-factorial AP-1 reporter mRNA; actives raise or lower the signal. Summed up: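 Endogenous transcription-factor activity in human HepG2 liver cells is read through a cis-promoter reporter transcript, sampled 24 h after dosing. Detection uses RT-PCR with capillary electrophoresis; values come from bidirectional fitting relative to DMSO.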

A short description of test [7]: ATG_AP_2_CIS: Attagene CIS-FACTORIAL HepG2 Assay for human Activator Protein 2 (AP-2) (AID 2282932). As to conditions: HepG2 AP-2 cis-reporter, Attagene transcription factor profiling; actives raise or lower the signal. In short, it runs like this: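 Transiently transfected HepG2 cells are exposed to chemical for 24 h. Reporter transcripts are then measured as fluorescence following RT-PCR and capillary separation, and gain- or loss-of-signal is fitted relative to DMSO.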

Test [8] can be described thus: ATG_BRE_CIS: Attagene CIS-FACTORIAL HepG2 Assay for human Bone Morphogenetic Protein (BMP) Response Element (BRE) (AID 2282933). The following applies: HepG2 BMP response element reporter, Attagene transcription factor profiling; actives raise or lower the signal. In short, it runs like this:
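Fluorescence-labelled reporter cDNA fragments, separated by capillary electrophoresis, gave the signal for this component of a 52-readout multiplex. HepG2 cells were transfected, exposed to chemicals for 24 h, and compared with DMSO using bidirectional fitting.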

The target of test [9] is Transcription factor E2F1 (Homo sapiens) (UniProt Q01094). Briefly: ATG_E2F_CIS: Attagene CIS-FACTORIAL HepG2 Assay for human E2F Transcription Factor 1 (AID 2282935). As to conditions: HepG2 Attagene cis-reporter, E2F reporter RNA transcripts; actives raise or lower the signal. In short, it runs like this:
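Fluorescent RT-PCR products, digested with HpaI for 2 h at 37 C, are separated by capillary electrophoresis. Source RNA comes from transfected HepG2 cultures treated for 24 h.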

A short description of test [10]: ATG_E_Box_CIS: Attagene CIS-FACTORIAL HepG2 Assay for human Enhancer Box (E-box) (AID 2282936). The following applies: HepG2 E-box cis-reporter transcription, actives raise or lower the signal. Summed up:
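Fluorescent reporter fragments separated by capillary electrophoresis gave the signal; mRNA came from HepG2 cells transfected with cis-element reporters and treated 24 h. Curves fitted bidirectionally relative to DMSO controls.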

The nature of test [11]: ATG_M_61_CIS: Attagene CIS-FACTORIAL HepG2 Assay for M61 Transcription Factor (Internal Marker) (AID 2282937). The following applies: HepG2 Attagene CIS-FACTORIAL M61 internal marker reporter; actives raise or lower the signal. Summed up:
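Cells were transfected with reporter units under cis-regulatory promoters, treated with chemicals for 24 h, then lysed for RNA. Reporter transcripts were quantified by RT-PCR and capillary electrophoresis, and activity was fitted bidirectionally against DMSO.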

Test [12] is described as follows: ATG_EGR_CIS: Attagene CIS-FACTORIAL HepG2 Assay for human Early Growth Response 1 (EGR1) (AID 2282938). The following applies: HepG2 Attagene CIS-FACTORIAL EGR reporter mRNA; actives raise or lower the signal. Summed up: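 Endogenous TF activity in HepG2 liver cells was gauged through cis-promoter reporter constructs transiently transfected. After 24 h dosing, reporter mRNA was quantified by RT-PCR and capillary electrophoresis, and curves fitted in both directions versus DMSO.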

A short description of test [13]: ATG_M_19_CIS: Attagene CIS-FACTORIAL HepG2 Assay for M19 Transcription Factor (Internal Marker) (AID 2282939). As to conditions: HepG2 Attagene CIS-FACTORIAL M19 internal marker reporter; actives raise or lower the signal. In short, it runs like this:
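HepG2, MRTU transient transfection, 24 h dosing. Total RNA → RT-PCR → 6-FAM primer extension → HpaI digest → CE fluorescence. Bidirectional curve fit, DMSO negative control.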

Test [14] can be described thus: ATG_ERE_CIS: Attagene CIS-FACTORIAL HepG2 Assay for Estrogen Response Element (ERE) (AID 2282940). As to conditions: HepG2 ERE cis-reporter, Attagene RNA transcript; actives raise or lower the signal. Summed up:
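After a 24 h chemical treatment, RNA from reporter-transfected HepG2 cells is reverse-transcribed, PCR-amplified and fluorescently labelled. Fragments separated by capillary electrophoresis give reporter signal; DMSO serves as negative control.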

Test [15] can be described thus: ATG_Ets_CIS: Attagene CIS-FACTORIAL HepG2 Assay for human Erythroblast Transformation Specific (ETS) (AID 2282941). As to conditions: HepG2 ETS cis-reporter transcription, actives raise or lower the signal. Summed up:
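Cis-regulated reporter mRNA induction in HepG2 (transient transfection), 24 h exposure, RT-PCR plus capillary electrophoresis detection; DMSO serves as negative control and baseline.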

Test [16] concerns the target Hepatocyte nuclear factor 3-beta (Homo sapiens) (UniProt Q9Y261). Nature of the test: ATG_FoxA2_CIS: Attagene CIS-FACTORIAL HepG2 Assay for human Forkhead box A2 (FOXA2) (AID 2282942). The following applies: HepG2 cis-reporter transcription factor activity, 24 h; actives raise or lower the signal. In short, it runs like this: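 Endogenous transcription factor activity was read in HepG2 cells carrying transiently transfected cis-promoter reporter units. After 24 h dosing, reporter mRNA was quantified by RT-PCR and capillary electrophoresis, and values fitted bidirectionally versus DMSO.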

Test [17] can be described thus: ATG_FoxO_CIS: Attagene CIS-FACTORIAL HepG2 Assay for human Forkhead box O (FoxO) (AID 2282943). The following applies: HepG2 Attagene cis-reporter, FoxO element, mRNA; actives raise or lower the signal. In short, it runs like this: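 HepG2, transient MRTU transfection (cis element, endogenous TFs). Dose 24 h. TriZol RNA → oligo(dT) RT → PCR → 6-FAM primer extension → HpaI cut → CE. Gain/loss vs DMSO.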

The nature of test [18]: ATG_GATA_CIS: Attagene CIS-FACTORIAL HepG2 Assay for human GATA Binding Protein (AID 2282944). As to conditions: HepG2 GATA cis-element reporter, Attagene multiplex mRNA; actives raise or lower the signal. In short, it runs like this:
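Cells: HepG2, transiently transfected with cis-regulated reporter transcription units. Exposure: 24 h. Detection: RT-PCR plus capillary electrophoresis of FAM-labeled fragments. Analysis: bidirectional, DMSO as baseline.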

Test [19] can be described thus: ATG_GLI_CIS: Attagene CIS-FACTORIAL HepG2 Assay for human Zinc Finger Protein GLI1 (AID 2282945). The following applies: HepG2, Attagene cis-factorial reporter mRNA, GLI element; actives raise or lower the signal. Summed up:
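Bidirectional curve fits relative to DMSO, using reporter mRNA levels from RT-PCR plus capillary electrophoresis. Cells were HepG2 transiently carrying cis-regulated reporter constructs, harvested 24 h after dosing.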

Test [20] concerns the target Bile acid receptor (Homo sapiens) (UniProt Q96RI1). Briefly: ATG_IR1_CIS: Attagene CIS-FACTORIAL HepG2 Assay for human Nuclear Receptor Subfamily 1 Group H Member 4 (NR1H4), IR1 submotif (AID 2282946). As to conditions: IR1 reporter transcription, actives raise or lower the signal. Summed up: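 HepG2 cells transiently transfected with multiplexed cis-element reporter units read endogenous transcription factor activity. After 24 h compound exposure, reporter mRNA was quantified by RT-PCR, fluorescent labelling, HpaI digestion and capillary electrophoresis; bidirectional fitting versus DMSO baseline.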

The structures appear in SMILES notation. The source made the active and inactive calls. How the source made its calls: active means hit-call score of the fitted dose curve at least 0.9, where 1 is the maximum; inactive means score below 0.9.

Sequence of Transcription factor E2F1 (Homo sapiens) (Q01094 whole entry, looked up): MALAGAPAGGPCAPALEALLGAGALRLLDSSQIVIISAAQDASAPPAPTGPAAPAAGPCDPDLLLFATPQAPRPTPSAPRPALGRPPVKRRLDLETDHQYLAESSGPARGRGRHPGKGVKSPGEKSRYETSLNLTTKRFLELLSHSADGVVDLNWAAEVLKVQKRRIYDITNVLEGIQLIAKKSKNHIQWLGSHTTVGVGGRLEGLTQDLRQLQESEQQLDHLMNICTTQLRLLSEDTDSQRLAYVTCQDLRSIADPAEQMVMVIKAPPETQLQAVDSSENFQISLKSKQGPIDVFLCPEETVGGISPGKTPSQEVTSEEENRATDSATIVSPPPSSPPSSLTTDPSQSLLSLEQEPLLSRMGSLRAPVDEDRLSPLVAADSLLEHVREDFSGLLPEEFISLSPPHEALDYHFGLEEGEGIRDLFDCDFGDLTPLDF
Sequence of Aryl hydrocarbon receptor (Homo sapiens) (P35869 whole entry, looked up): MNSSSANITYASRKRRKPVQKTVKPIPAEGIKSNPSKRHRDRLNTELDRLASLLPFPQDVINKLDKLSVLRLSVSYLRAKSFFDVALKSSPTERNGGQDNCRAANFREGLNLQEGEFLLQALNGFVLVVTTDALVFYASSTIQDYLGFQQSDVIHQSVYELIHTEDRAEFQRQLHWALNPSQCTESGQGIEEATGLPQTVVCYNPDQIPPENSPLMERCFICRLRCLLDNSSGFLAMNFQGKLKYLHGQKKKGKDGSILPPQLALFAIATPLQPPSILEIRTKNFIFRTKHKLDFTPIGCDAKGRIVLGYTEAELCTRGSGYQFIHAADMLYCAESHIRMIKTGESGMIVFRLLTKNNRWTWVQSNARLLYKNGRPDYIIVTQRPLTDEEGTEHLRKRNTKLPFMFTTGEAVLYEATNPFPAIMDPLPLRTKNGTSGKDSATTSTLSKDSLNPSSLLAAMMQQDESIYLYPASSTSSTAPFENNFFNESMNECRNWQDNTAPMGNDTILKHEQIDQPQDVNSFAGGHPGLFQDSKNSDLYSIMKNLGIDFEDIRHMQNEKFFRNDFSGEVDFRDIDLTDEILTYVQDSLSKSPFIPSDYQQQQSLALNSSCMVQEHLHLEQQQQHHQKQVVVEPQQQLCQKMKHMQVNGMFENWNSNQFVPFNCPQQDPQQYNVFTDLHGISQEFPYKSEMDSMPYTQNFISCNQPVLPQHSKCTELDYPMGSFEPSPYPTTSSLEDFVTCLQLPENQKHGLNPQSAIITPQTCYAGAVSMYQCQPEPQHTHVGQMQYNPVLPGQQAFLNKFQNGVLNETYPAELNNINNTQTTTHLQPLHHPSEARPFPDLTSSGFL
Sequence of CCAAT/enhancer-binding protein beta (Homo sapiens) (P17676 whole entry, looked up): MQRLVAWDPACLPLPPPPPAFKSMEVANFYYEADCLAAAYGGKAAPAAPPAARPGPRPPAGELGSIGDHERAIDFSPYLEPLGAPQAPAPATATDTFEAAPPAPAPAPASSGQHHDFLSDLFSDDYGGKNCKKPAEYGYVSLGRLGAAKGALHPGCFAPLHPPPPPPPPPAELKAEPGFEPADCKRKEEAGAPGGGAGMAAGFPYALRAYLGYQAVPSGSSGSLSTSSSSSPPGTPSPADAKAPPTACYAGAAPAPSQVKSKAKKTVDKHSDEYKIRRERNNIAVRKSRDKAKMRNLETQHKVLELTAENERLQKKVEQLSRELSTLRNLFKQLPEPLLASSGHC
Sequence of Hepatocyte nuclear factor 3-beta (Homo sapiens) (Q9Y261 whole entry, looked up): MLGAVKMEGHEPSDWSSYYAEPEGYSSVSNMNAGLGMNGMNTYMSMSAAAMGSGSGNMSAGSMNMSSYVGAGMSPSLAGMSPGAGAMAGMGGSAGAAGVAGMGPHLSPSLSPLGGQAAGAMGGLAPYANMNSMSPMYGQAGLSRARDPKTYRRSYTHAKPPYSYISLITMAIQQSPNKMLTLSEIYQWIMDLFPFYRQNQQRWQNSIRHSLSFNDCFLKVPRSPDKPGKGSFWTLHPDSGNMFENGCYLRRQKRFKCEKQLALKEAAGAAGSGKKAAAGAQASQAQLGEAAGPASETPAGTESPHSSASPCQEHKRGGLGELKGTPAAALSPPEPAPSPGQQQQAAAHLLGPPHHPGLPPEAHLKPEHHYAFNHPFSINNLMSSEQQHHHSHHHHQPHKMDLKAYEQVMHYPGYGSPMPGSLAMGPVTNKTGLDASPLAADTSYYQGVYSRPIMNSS
Sequence of Bile acid receptor (Homo sapiens) (Q96RI1 whole entry, looked up): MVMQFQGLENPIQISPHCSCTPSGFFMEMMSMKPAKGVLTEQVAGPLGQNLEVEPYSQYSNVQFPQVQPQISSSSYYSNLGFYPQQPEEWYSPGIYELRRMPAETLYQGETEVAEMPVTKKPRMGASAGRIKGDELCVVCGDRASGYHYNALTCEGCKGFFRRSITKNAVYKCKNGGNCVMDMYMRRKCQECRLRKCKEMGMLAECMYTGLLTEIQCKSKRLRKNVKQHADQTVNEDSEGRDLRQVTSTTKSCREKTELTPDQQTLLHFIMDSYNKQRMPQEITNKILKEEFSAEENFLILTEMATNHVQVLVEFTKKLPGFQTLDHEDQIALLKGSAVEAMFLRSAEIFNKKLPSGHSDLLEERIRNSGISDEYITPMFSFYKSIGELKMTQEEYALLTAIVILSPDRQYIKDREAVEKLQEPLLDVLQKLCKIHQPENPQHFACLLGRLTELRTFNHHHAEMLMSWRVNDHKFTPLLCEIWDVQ

As for `CCCCc1nc2cccnc2n1Cc1ccc(-c2ccccc2-c2nnn[nH]2)cc1`, the result in [1], in [2], in test [3], in [4], in test [5] and in test [6] was inactive. The compound was called inactive in test [7], in test [8], in [9], in test [10], in test [11] and in test [12]. The compound was called inactive in [13], in test [14], in test [15], in test [16], in [17] and in test [18]. The outcome in [19] and in test [20] was inactive.

On to `CC(C)OC(=O)C(C)(C)Oc1ccc(C(=O)c2ccc(Cl)cc2)cc1`, for which the result in test [1], in test [2], in [5], in [7], in test [9] and in test [10] was inactive. For the same compound, the call in [11], in test [13], in test [15], in test [16], in test [17] and in test [18] was inactive. The compound was called inactive in test [19] and in test [20]. The AC50 was 67.9 µM (active) in [3]; 61 µM (active) in test [4]; 74.4 µM (active) in test [6]; 45.7 µM (active) in [8]; 38.4 µM (active) in test [12]; 27.7 µM (active) in test [14].

As for `CC1(C)C(=O)NC(=O)N1CO`, the call in [1], in [2], in test [3], in [4], in [5] and in test [6] was inactive. The outcome in [7], in test [8], in test [9], in test [10], in test [11] and in test [12] was inactive. Besides, the outcome in [13], in [15], in test [16], in test [17], in test [18] and in [19] was inactive. Further, the AC50 in test [14] is 158 µM (active).

As to `CCCCCCCCCC[N+](C)(C)[O-]`, the call in test [1], in test [2], in test [3], in test [4], in [5] and in test [6] was inactive. The compound was classed as inactive in [7], in [8], in test [9], in [10], in test [11] and in test [12]. Also, the outcome in test [13], in [14], in test [15], in test [16], in test [17] and in test [18] was inactive. Besides, the compound was called inactive in [19].

These data come from PubChem BioAssay (EPA / NIEHS).
